Laboratory results taken from article PMC4336329 (PLoS ONE, 2015).
The whole screen tested about 310,000 compounds, of which about 14,000 (4.5%) showed an effect of 50% or more. Effects have a minus sign here. This is one part of a sample in which strong results are shown more often than they occur.

These compounds were tested against human ether-à-go-go-related gene (hERG) potassium channel (human, UniProt Q12809) (assay: primary screen, population patch clamp on CHO cells stably expressing hERG; higher = less effect of the substance).
Sequence of human ether-à-go-go-related gene (hERG) potassium channel (Q12809 whole entry, looked up): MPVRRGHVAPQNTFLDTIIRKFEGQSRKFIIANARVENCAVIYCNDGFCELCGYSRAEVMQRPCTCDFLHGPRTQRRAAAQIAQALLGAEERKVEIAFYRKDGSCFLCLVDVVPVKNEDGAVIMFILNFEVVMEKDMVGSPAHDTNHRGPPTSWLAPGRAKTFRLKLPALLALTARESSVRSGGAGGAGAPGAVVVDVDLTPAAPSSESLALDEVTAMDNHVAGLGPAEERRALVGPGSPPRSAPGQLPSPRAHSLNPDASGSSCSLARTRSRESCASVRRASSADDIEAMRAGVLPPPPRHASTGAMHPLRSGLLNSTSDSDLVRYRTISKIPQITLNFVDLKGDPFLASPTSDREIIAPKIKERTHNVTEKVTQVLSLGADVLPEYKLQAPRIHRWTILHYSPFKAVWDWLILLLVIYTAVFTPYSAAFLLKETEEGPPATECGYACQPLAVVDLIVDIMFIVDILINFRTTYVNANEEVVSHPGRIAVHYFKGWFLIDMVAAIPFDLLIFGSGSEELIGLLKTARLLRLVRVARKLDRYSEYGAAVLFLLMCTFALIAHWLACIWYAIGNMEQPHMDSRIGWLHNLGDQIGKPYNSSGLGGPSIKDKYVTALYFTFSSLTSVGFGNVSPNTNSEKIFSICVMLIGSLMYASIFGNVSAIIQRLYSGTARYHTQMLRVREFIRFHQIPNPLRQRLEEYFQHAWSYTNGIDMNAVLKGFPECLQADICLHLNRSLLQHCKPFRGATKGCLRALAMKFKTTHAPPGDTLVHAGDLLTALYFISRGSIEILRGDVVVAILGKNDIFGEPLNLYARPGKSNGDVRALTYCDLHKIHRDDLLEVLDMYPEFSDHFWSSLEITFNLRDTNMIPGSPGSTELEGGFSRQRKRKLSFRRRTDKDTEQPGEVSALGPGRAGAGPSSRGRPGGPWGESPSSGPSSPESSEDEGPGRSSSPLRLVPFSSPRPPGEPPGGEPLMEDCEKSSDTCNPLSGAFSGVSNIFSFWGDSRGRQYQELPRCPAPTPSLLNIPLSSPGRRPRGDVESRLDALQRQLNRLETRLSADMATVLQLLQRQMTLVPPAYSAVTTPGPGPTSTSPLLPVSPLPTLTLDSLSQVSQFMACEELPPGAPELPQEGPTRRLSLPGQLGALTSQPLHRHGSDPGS
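Note: peak tail current of the secondary pulse compared with the same well before compound.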

SMILES | hERG current change (%, negative = inhibition) at 10uM
c1ccc(CNc2nc(-c3ccccc3)nc3ccccc23)cc1 | 4.15%
Nc1nnc(SCC(=O)Nc2cccc(S(=O)(=O)N3CCCCC3)c2)s1 | -12.8%
Cc1ccc(C(=O)CSc2nnc(-c3cccnc3)n2N)cc1 | -15.2%
CN(C)CCCn1c(SCc2c(Cl)cccc2Cl)nnc1-c1ccncc1.O=C(O)C(=O)O | -0.471%
Cc1ccc(CN(C)CC(=O)Nc2cccc([N+](=O)[O-])c2)o1 | -58.4%
COc1ccc(-n2c(C)cc(C(=O)COC(=O)c3cc(NC(=O)c4cccs4)c(OC)c(OC)c3)c2C)cc1 | 6.03%
COc1cccc(Cn2nnc(C(=O)Nc3cc(C)ccc3OC)c2N)c1 | 8.11%
COc1cc(CNCc2ccccn2)ccc1OCc1ccc(Cl)cc1Cl.Cl | -58.1%
O=C(c1cnsn1)N1CCC(CO)(Cc2ccc(Cl)cc2)CC1 | -43.7%
COC(=O)[C@@H](NC(=O)c1ccc2c(c1)S(=O)(=O)c1ccccc1C2=O)C(C)C | 8.57%
CCN1CCN(c2ccc(S(=O)(=O)N3CCOCC3)cc2NC(=O)/C=C/c2ccc(OC)cc2OC)CC1 | -17.2%
CC(OC(=O)c1cccs1)C(=O)NC1CCCCC1C (stereo not shown) | -66.7%
Oc1ccccc1N1CCN(c2nc(-c3cccs3)nc3ccccc23)CC1 | 5.52%
CCOC(=O)c1sc(N(Cc2ccccc2)C(=O)COC(=O)c2ccccc2O)nc1C | -5.14%
COc1cc(C(CC(=O)Nc2ccc(Cl)cn2)N2Cc3ccccc3C2=O)cc(OC)c1OC (stereo not shown) | -68.1%
COc1cc(OC)c(OC)cc1/C=C(\C#N)C(=O)NCc1cccs1 | 20.6%
CC1(CC(=O)N/N=C/c2cc3c(cc2Br)OCO3)OCCO1 | 15.5%
O=C(c1cccc(S(=O)(=O)Nc2ccccc2Cl)c1)N1CCC1 | -0.443%
Cc1cc(S(=O)(=O)Nc2nc(CN3CCOCC3)nc3sc4c(c23)CCCC4)ccc1F | -17.2%
COc1ccc(S(=O)(=O)n2cnc3ccccc32)cc1OC | 12.4%
CCOC(=O)c1cnc2c(Cl)cccc2c1NCCN1CCOCC1 | -15.3%
CC(=O)N1CC[n+]2c(-c3ccc([N+](=O)[O-])cc3)csc21.[Br-] | -68.9%

SMILES | hERG current change (%, negative = inhibition) at 10uM
O=C(NN1CC(C(=O)OCc2ccccc2F)CC1=O)c1ccccc1 (stereo not shown) | -56.8%
O=C1CCC/C(=N/NC(=O)c2sc3ccccc3c2Cl)C1 | 5.82%
Cc1ccc(CN2CCC(n3nccc3NC(=O)CCCc3ccccc3)CC2)o1 | -20.5%
O=C(O)C(=O)O.c1ccc(CN2CCN(CCOCCOc3ccc4c(c3)CCC4)CC2)cc1 | -5.19%
O=C(CSc1nc2ccccc2c(=O)n1Cc1ccc(Cl)cc1)NCc1cccs1 | -52.5%
N#CC(C#N)=NNc1ccc([N+](=O)[O-])cc1 | -2.55%
O=C(Oc1ccc(/C=N/NC(=O)c2ccccn2)cc1)c1cccc(Br)c1 | 11.4%
Cc1ccc2nc(N3CCC(C(=O)N4CCC5(CC4)OCCO5)CC3)sc2c1 | -19.8%
CNC(=O)OCCc1n(C)cc[n+]1C.[I-] | 13.9%
CCOc1ccc(C2C=C(c3ccccc3)Nc3ncnn32)cc1 (stereo not shown) | -47.2%
O=C(COC(=O)C1(c2ccccc2F)CCCC1)NCc1ccc2c(c1)OCO2 | -6.33%
Cc1ccc(S(=O)(=O)N(C)c2ccc(OCC(=O)N3CCCC(C(F)(F)F)C3)cc2)cc1 (stereo not shown) | -39.9%
CCOC(=O)N1CCC(N2CCCC(C(=O)c3cccc(OC)c3)C2)CC1 (stereo not shown) | -64.8%
COc1ccc(C(=O)N2CCCC2(C#N)c2ccccc2)cc1[N+](=O)[O-] (stereo not shown) | -41%
CNCCOc1ccc(Cl)c(Cl)c1.O=C(O)C(=O)O | 12.8%
Cc1cc(O)cc(O)c1C=NCc1ccco1 | -8.53%
CC(C)c1nnc(NC(=O)CCC(=O)NC2CCCCC2)s1 | 1.73%
O=C(NC1CCCC1)c1ccc(CS(=O)(=O)Cc2ccccc2F)o1 | -7.89%
CN(C)S(=O)(=O)c1ccc2c(c1)C(=NO)c1cc(S(=O)(=O)N(C)C)ccc1-2 | 14.7%
COCCNC(=O)c1cccc(OC2CCN(Cc3cccc(C(C)=O)c3)CC2)c1 | 6.74%
CCCCNS(=O)(=O)c1ccc(S(=O)(=O)NCc2ccncc2)cc1 | -9.06%
COc1ccc(C(=O)N/C(=C\c2ccc(OC)c(OC)c2)C(=O)N2CCCCC2)cc1 | 6.11%

SMILES | hERG current change (%, negative = inhibition) at 10uM
COC(=O)c1[nH]c2ccc(C)cc2c1NC(=O)CN1CCN(c2ccc(F)cc2)CC1 | -1.02%
Cn1c(=O)c(C(=O)COC(=O)c2cc(-c3ccco3)nc3ccccc23)c(N)n(Cc2ccccc2)c1=O | -12.2%
CCOc1ccc(-n2cc(C(=O)N3CCN(C)CC3)c3cc(OC)c(OC)cc3c2=O)cc1 | 4.98%
O=C(Nc1ccc(Cc2ccncc2)cc1)c1cc([N+](=O)[O-])ccc1N1CCOCC1 | -39%
O=C(CSc1nc(-c2ccc(F)cc2)cs1)N1CCOCC1 | -25.4%
Cc1ccc(S(=O)(=O)N2CCN(Cc3cc(=O)n4ccccc4n3)CC2)cc1C | -40.5%
COc1ccc(CNC(=O)c2ccc(N3CCC4(CC3)CC(c3ccc(Cl)cc3)=NO4)c([N+](=O)[O-])c2)cc1 | 9.12%
O=C(CSc1nc(=O)n(CCCN2CCOCC2)c2c1CCCC2)Nc1ccc(F)cc1 | -43.7%
CC1C(=O)N2CCCc3cc(NC(=O)COc4ccc(Cl)cc4)cc1c32 (stereo not shown) | -40.2%
COCCn1cnnc1SCC(=O)Nc1sccc1C(N)=O | -2.66%
CCOC(=O)c1ccc(NC(=O)C2CCN(C(=O)c3ccc(OC)c(OC)c3)CC2)cc1 | -58.7%
CC(C)C(NC(=O)/C=C/c1ccc(F)cc1)C(C)C | 16.1%
CCC1=NC(c2ccccc2OC)N(O)C1(C)C (stereo not shown) | 15.9%
CN1C(=O)/C(=C/c2cccc(Cl)c2)Sc2ccc(C(=O)N3CCCC3)cc21 | -49.7%
Cc1ccccc1NS(=O)(=O)c1ccc(C(=O)NCC(c2ccco2)N2CCCCC2)cc1 (stereo not shown) | 5.89%
O=C(CN1C(=O)/C(=C2\SC(=S)N(CCS(=O)(=O)O)C2=O)c2ccccc21)Nc1cccc(Br)c1 | -73.1%
O=C(c1cccc(S(=O)(=O)N2CCN(c3ccccc3)CC2)c1)N1CCCCCCC1 | -33.4%
Cc1cc(C)c(C)c(S(=O)(=O)N2CCN(Cc3nc4ccccc4[nH]3)CC2)c1C | 0.133%
CCN(CCn1cccn1)C(=O)CCc1nnc(-c2ccc3c(c2)OCO3)o1 | -5.68%
COc1ccc(NCc2nnc(SCC(=O)Nc3ccc(OC)cc3)n2C)cc1 | -62.3%
c1ccc(Cc2nc3ccccc3n2Cc2ccccc2)cc1 | -53.4%
CCOC(=O)C1=C(CC)Nc2ccccc2N=C1NC(=O)Nc1ccccc1OC | 13.8%

SMILES | hERG current change (%, negative = inhibition) at 10uM
O=C(c1cc2ccccc2o1)N1CCCC1 | 10.8%
Cc1cccn2c(=O)c3cc(S(=O)(=O)c4ccc(F)cc4)c(=N)n(Cc4ccco4)c3nc12 | -34.8%
O=C(CCSc1nc(-c2ccco2)cc(C(F)(F)F)n1)NCc1ccccn1 | -22.5%
CCOc1ccc(N2CC(NC(=O)c3cccc4ccccc34)CC2=O)cc1 (stereo not shown) | 3.75%
Cc1cccc(CN2CCc3c(OCC(=O)NCc4ccco4)cccc3C2=O)c1 | -51.2%
CN1CCN(C(=O)/C(=C/c2ccc(F)cc2)NC(=O)c2ccccc2)CC1 | -77.8%
c1coc(CNc2c3c(nc4ccccc24)CCC3)c1 | -78.7%
CC(C)(C)n1nnnc1C(c1ccc(F)cc1)N1CCC(C(N)=O)CC1.Cl (stereo not shown) | 11.3%
COc1cc(OC)nc(NC(=S)NC(=O)c2ccccc2)n1 | 23.1%
COc1ccccc1C(=O)Nc1c2c(nn1-c1ccc([N+](=O)[O-])cc1)CS(=O)(=O)C2 | 11.7%
CCOc1ccccc1Oc1coc2cc(OCC(=O)O)ccc2c1=O | 24.3%
Cc1ccc(S(=O)(=O)NCC(=O)N(CC2CCCO2)C(C(=O)NC2CCCC2)C(C)C)cc1 (stereo not shown) | -1.47%
O=c1c(Cc2ccc(F)cc2)c(O)ccn1Cc1ccc(Cl)cc1Cl | 6.08%
CC(C)N1CCN(Cc2cnc(-c3ccccc3)s2)CC1CCO (stereo not shown) | -9.9%
COc1ccc(NC(=O)C(=O)NCC(c2ccco2)N2CCc3ccccc3C2)cc1 (stereo not shown) | -23.5%
CSc1cccc(NC(=S)N2CCC(N(C)C3CCCC3)CC2)c1 | -29.2%
O=C(Nc1ccccc1)c1nnn(Cc2ccccc2)c1NC(=O)C(F)(F)F | -7.45%
Cn1c(Cn2c(=O)sc3ccccc32)nnc1SCc1ccccc1F | -19.9%
COc1ccc(NC(=O)[C@@H]2CCCN2C(=O)[C@@H]2Cc3ccccc3CN2C(=O)OC(C)(C)C)cc1 | 14.8%
